We go through 15 molecules from PubChem BioAssay.

Test [1] addresses Nuclear receptor coactivator 3 (Homo sapiens) (UniProt Q9Y6Q9). Put plainly: SRC3 coactivator transcriptional activity inhibitors, confirmation, cell-based, luminescence, quadruplicate (AID 588792;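 active means mean inhibition over 43.08%, the solvent-only control mean plus 3 SD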;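 further: 0% = DMSO treated cells and 100% = gossypol at 36 µM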). Particulars: HEK293 GAL4-SRC3 luciferase reporter, at 3.6 µM, active compounds read high.
The test system of test [2] is transactivating tegument protein VP16 (Human herpesvirus 1), Gal4-VP16 luciferase reporter. Put plainly: VP16 transactivation inhibitors, counter-screen for SRC3 inhibitor project, cell-based, luminescence, high throughput (AID 588794; in the data active means inhibition above about 30%). Conditions: mammalian cells, VP16-driven luciferase reporter luminescence; at 3.6 µM; active compounds read high.
The target in test [3] is Nuclear receptor coactivator 1 (Homo sapiens) (UniProt Q15788). Description: SRC1 coactivator transcriptional activity inhibitors, confirmation, cell-based, luminescence, quadruplicate (AID 588820;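 active means mean inhibition above 46.68%, the untreated control wells mean plus 3 SD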;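 further: 0% = DMSO wells and 100% = gossypol 36 µM treated wells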). Particulars: HEK293 GAL4-SRC1 luciferase reporter, at 3.6 µM, active compounds read high.
Chain of Nuclear receptor coactivator 1 (Homo sapiens) (Q15788 whole entry, looked up, the tested form may be a part): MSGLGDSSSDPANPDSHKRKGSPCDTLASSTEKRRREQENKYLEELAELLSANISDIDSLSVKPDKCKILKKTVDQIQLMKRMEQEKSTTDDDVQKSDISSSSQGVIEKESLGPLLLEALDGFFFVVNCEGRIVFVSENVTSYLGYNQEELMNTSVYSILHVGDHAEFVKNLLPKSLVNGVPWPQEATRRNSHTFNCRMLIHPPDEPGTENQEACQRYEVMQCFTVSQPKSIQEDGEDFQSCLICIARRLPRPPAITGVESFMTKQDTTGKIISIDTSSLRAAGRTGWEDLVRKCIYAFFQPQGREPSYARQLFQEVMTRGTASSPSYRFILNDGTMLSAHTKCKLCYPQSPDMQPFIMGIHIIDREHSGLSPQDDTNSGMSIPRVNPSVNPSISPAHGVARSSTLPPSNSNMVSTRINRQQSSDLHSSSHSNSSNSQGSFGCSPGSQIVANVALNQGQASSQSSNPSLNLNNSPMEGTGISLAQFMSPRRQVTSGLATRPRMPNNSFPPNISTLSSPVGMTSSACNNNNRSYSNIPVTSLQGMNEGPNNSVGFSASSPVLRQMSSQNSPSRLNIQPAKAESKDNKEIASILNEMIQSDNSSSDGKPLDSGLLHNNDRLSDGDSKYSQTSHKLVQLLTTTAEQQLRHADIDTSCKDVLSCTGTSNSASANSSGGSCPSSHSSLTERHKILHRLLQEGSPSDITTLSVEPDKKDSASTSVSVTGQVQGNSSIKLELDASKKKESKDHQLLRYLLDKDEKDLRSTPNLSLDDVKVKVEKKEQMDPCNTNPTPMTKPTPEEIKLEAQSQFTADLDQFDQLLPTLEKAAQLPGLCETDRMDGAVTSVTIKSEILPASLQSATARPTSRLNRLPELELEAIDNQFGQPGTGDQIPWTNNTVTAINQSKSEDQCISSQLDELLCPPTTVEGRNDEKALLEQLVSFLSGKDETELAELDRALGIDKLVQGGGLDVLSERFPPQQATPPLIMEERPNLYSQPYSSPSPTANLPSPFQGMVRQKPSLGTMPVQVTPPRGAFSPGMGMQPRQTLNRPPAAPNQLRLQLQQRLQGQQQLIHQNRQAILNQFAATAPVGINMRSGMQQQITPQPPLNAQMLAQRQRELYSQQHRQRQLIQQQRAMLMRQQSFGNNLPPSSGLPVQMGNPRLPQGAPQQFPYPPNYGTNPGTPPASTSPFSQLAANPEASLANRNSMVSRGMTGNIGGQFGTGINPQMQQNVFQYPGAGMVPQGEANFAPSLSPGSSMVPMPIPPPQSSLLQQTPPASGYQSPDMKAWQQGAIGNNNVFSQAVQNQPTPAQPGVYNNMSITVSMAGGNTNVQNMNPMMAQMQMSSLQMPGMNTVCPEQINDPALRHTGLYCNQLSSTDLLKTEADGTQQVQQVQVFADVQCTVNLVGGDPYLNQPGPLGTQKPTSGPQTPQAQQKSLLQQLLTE
The nature of test [4]: VP16 transactivation inhibitors, counter-screen for SRC1 inhibitor project, cell-based, luminescence, high throughput (AID 588824; in the data active means inhibition above about 25%). Conditions: cell-based VP16 transactivation luciferase luminescence; at 3.6 µM; active compounds read high.
The nature of test [5]: StAR promoter reporter inhibitors, counter-screen for LRH-1 inverse agonist project, cell-based, luminescence, high throughput (AID 651611; in the data active means inhibition above about 28%). Particulars: StAR promoter luciferase reporter counterscreen, at 3.6 µM, active compounds read high.
In test [6] the target is Nuclear receptor subfamily 5 group A member 2 (Homo sapiens) (UniProt O00482). Put plainly: LRH-1 (NR5A2) inverse agonists, retest, confirmation, cell-based, luminescence (AID 651613; in the data active means inhibition above about 42%;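 further: HEK293T cells co-transfected with LRH-1 and StAR promoter luciferase reporter; 0% = vehicle wells and 100% = parental cells lacking receptor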). Particulars: cell-based LRH-1 luciferase reporter, inverse agonism; at 3.6 µM; active compounds read high.
Chain of Nuclear receptor subfamily 5 group A member 2 (Homo sapiens) (O00482 whole entry, looked up): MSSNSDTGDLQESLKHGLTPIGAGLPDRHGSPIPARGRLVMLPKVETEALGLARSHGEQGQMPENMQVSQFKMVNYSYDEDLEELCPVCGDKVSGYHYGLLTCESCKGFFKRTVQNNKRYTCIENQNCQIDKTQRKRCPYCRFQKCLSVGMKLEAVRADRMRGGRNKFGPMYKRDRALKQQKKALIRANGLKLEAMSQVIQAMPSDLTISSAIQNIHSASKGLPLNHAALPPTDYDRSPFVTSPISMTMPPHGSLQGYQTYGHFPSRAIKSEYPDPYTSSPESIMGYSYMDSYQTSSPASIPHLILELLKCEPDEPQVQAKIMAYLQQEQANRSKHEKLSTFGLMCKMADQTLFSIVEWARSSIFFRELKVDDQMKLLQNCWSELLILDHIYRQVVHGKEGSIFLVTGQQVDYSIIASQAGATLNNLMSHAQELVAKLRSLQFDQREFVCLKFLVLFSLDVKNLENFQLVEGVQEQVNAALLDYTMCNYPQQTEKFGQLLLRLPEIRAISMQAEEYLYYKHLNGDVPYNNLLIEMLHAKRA
Test [7] has as its target Steroidogenic factor 1 (Homo sapiens) (UniProt Q13285). Put plainly: SF1 (NR5A1) inverse agonists, counter-screen for LRH-1 inverse agonist project, cell-based, luminescence, high throughput (AID 651614).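 Further: cells cotransfected with StAR promoter reporter and SF1 expression vector; 0% = vehicle on cells with receptor and 100% = vehicle on cells lacking receptor.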 Conditions: cell-based SF1 luciferase reporter, at 3.6 µM, active compounds read high.
Test [8] is described as follows: VP16 transactivation reporter inhibitors, counter-screen for LRH-1 inverse agonist project, cell-based, luminescence, high throughput (AID 651615; in the data active means inhibition above about 33%). Particulars: Gal4-VP16 luciferase reporter cells, at 3.6 µM, active compounds read high.
The subject of test [9] is transactivating tegument protein VP16 (Human herpesvirus 1). Description: VP16 transactivation reporter inhibitors, counter-screen for SRC2 inhibitor project, cell-based, luminescence, single concentration (AID 652007; in the data active means inhibition above about 36%). Conditions: cell-based VP16 transactivation luciferase reporter, at 8.9 µM, active compounds read high.
Test [10] addresses Nuclear receptor coactivator 2 (Homo sapiens) (UniProt Q15596). Put plainly: SRC2 coactivator transcriptional activity inhibitors, confirmation, cell-based, luminescence, HEK293, triplicate (AID 652008;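 active means mean inhibition above 46.5%, the solvent-only control mean plus 3 SD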;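 further: 0% = DMSO-treated cells and 100% = Gossypol at 36 µM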). Particulars: HEK293 GAL4-SRC2 luciferase reporter, at 8.9 µM, active compounds read high.

Values without a mark were called inactive. Calls of active or inactive are those of the source. Unless noted, no stated cut-off is given here; in the data, active means inhibition above about 44%; inactive means the rest.

Chain of Nuclear receptor coactivator 3 (Homo sapiens) (Q9Y6Q9 whole entry, looked up, the tested form may be a part): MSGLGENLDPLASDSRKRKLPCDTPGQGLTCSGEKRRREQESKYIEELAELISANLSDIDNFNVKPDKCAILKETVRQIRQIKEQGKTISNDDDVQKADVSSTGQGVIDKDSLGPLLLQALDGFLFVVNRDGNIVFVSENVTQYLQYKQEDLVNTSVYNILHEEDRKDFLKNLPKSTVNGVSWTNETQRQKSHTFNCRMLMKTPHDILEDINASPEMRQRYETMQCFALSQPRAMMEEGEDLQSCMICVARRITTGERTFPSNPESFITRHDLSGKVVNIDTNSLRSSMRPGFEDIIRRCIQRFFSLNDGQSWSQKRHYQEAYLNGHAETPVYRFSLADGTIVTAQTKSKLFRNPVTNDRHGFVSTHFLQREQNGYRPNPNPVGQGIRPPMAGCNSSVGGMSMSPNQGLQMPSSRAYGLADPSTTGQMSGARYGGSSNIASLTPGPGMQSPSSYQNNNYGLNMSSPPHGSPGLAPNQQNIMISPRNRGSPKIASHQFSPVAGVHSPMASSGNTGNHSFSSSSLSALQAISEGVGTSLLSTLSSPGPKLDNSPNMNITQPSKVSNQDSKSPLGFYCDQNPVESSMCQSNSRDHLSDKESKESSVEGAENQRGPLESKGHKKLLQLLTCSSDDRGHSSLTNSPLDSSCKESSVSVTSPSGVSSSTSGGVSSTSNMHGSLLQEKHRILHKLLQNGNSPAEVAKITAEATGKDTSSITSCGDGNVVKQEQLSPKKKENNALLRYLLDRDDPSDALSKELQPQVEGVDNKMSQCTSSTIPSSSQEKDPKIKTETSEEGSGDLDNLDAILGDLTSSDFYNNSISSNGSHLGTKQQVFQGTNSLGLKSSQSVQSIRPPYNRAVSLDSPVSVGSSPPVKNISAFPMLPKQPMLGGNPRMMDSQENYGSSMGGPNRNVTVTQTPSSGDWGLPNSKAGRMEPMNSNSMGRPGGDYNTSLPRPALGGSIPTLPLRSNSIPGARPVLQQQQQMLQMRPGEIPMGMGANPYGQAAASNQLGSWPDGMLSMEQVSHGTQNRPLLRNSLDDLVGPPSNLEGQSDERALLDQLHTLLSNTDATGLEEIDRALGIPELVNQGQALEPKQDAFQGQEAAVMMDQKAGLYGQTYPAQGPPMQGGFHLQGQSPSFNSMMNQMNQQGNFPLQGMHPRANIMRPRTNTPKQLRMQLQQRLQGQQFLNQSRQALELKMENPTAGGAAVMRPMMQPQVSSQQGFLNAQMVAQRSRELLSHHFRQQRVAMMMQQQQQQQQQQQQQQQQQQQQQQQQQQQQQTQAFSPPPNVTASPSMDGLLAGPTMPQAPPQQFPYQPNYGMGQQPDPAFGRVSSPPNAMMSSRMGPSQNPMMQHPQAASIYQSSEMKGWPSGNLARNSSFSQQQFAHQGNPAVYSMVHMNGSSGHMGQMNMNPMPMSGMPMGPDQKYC
Chain of Nuclear receptor coactivator 2 (Homo sapiens) (Q15596 whole entry, looked up, the tested form may be a part): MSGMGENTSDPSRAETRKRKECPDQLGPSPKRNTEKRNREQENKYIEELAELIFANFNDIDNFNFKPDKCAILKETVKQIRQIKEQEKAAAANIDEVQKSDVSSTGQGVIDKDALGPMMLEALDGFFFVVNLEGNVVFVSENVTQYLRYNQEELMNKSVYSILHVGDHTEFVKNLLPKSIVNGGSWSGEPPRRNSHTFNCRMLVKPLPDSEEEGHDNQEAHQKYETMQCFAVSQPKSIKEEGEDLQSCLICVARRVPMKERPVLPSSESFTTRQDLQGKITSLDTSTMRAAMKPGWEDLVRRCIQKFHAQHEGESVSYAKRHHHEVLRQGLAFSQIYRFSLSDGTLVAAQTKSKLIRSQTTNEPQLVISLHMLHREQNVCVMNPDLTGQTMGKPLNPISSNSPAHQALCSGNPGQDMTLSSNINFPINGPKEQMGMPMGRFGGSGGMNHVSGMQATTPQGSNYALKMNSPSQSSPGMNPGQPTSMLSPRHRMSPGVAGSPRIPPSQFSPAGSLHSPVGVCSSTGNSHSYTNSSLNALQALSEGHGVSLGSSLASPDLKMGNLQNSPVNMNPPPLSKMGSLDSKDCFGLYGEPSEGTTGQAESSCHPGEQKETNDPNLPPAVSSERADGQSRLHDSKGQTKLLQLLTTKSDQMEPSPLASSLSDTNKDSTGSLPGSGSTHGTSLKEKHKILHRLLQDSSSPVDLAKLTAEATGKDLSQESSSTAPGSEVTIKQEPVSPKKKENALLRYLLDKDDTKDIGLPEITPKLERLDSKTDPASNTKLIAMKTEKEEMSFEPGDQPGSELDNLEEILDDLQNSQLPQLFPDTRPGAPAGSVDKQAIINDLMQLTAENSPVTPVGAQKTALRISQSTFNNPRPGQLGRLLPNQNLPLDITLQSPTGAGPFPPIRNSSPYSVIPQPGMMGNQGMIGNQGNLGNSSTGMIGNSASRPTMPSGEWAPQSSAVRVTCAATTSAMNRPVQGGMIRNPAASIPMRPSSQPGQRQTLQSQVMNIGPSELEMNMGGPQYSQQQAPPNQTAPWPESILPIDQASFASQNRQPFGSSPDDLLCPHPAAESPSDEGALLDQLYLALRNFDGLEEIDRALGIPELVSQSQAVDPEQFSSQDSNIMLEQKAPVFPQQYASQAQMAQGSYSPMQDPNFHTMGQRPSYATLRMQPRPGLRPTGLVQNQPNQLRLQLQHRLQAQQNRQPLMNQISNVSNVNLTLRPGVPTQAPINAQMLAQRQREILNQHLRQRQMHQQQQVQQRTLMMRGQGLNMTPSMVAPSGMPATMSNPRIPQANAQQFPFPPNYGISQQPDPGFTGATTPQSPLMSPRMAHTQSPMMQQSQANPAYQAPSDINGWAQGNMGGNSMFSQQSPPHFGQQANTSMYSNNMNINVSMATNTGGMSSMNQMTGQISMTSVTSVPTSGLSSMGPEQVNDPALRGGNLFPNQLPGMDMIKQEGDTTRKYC

As for `COC(=O)Cc1ccc(NC(=O)c2ccc(C(C)(C)C)cc2)cc1`, the inhibition in [1] was 55.9% (active); in test [2], 40.7% (active); in test [3] it was 43.4%; in test [4] it was 44.8% (active); in test [5], 54.3% (active); in test [6] it was 76.9% (active). In addition, the inhibition in test [7] is 67.3% (active); in test [8], 50.8% (active); in test [9], 21.1%; in test [10], 92.9% (active).

As for `COc1cccc(NC(=O)CSc2nnc(-c3cc(C)n(-c4ccccc4)c3C)o2)c1`, the inhibition is 46.8% (active) in test [1]; 23.3% in test [2]; 3.49% in [3]; -14.5% in test [4]; -29.8% in test [5]; -55.2% in test [6]. Further, the inhibition in [7] was -12.4%; in [8], -23.9%; in [9], 11%; in [10], 48.5% (active).

On to `Cc1cc(C(=O)COC(=O)c2ccccc2O)c(C)n1Cc1cccs1`, for which the inhibition in test [1] is 85.3% (active); in test [2] it was 84.9% (active); in test [3], 71.1% (active); in [4], 74.4% (active); in test [5] it was 85% (active); in test [6], 59% (active). Besides, the inhibition in test [7] is 80.2% (active); in [8] it was 73.6% (active); in [9], 81% (active); in test [10] it was 92.7% (active).

Regarding `N#Cc1c(NC(=O)CSc2ncn[nH]2)sc2c1CCCCC2`, the inhibition was 51.8% (active) in test [1]; 65.9% (active) in test [2]; 28.3% in test [3]; 59% (active) in [4]; 29.9% (active) in [5]; 62.8% (active) in [6]. Moreover, the inhibition in test [7] is 50.1% (active); in [8], 60.7% (active); in test [9], 87.6% (active); in test [10], 88% (active).

As for `COc1cc(NC(=O)COc2cc(O)c3c(c2)OC(C)(C)CC3=O)cc(OC)c1OC`, the inhibition in test [1] was 17.8%; in test [2], 41.5% (active); in test [3], -14.2%; in test [4], 41.3% (active); in test [5], 50.4% (active); in test [6] it was 57.3% (active). The inhibition in test [7] is 67.5% (active); in test [8] it was 64.6% (active); in [9] it was 43.5% (active); in test [10], 38.5%.

With `O=C(COc1ccc(Cl)cc1Cl)Nc1ccccn1`, the inhibition is 56.2% (active) in [1]; 53.6% (active) in [2]; 32.1% in test [3]; 48.2% (active) in [4]; 46.9% (active) in test [5]; 27.2% in [6]. The inhibition is 60.6% (active) in [7], 32.3% (active) in test [8], 67.4% (active) in [9] and 85.2% (active) in test [10].

On to `O=C(NCCc1ccccc1)c1ccc2c(c1)OCCO2`, for which the inhibition is 41.6% in test [1]; 11.9% in test [2]; -81.6% in [3]; 0.41% in [4]; 29.6% (active) in test [5]; -10.6% in test [6]. The inhibition in [7] was 42%; in [8], 7.34%; in test [9], 44.1% (active); in test [10] it was 77.7% (active).

On to `CNc1cccnc1C=NNC(N)=S`, for which the inhibition in test [1] was 71.3% (active); in test [2] it was 40.5% (active); in [3], 58.5% (active); in test [4], 17.9%; in test [5], 25.3%; in test [6] it was 57.8% (active). In addition, the inhibition in test [7] was 52.1% (active); in [8] it was 30.4%; in [9], -4.08%; in test [10], 9.84%.

On to `COc1ccccc1C(=O)Nc1nc2ccccc2[nH]1`, for which the inhibition in test [1] is 79.4% (active); in test [2], 72.7% (active); in [3], 58.5% (active); in test [4] it was 75.2% (active); in test [5], 75.3% (active); in test [6], 75.4% (active). The inhibition is 83.8% (active) in test [7], 66.3% (active) in test [8], 89.6% (active) in test [9] and 93.8% (active) in test [10].

For the molecule `CC(C)Nc1ncnc2ccc(Br)cc12`, the inhibition is 74.3% (active) in test [1]; 72.7% (active) in test [2]; 65.3% (active) in test [3]; 58.9% (active) in test [4]; 17.8% in test [5]; 61.1% (active) in test [6]. For the same molecule, the inhibition is 58.4% (active) in test [7], 71% (active) in test [8], 20.2% in test [9] and 65.7% (active) in test [10].

In the case of `O=C(Nc1nc2cc3c(cc2s1)OCCO3)C1=COCCO1`, the inhibition is 30.4% in test [1]; 26.9% in test [2]; -78.2% in test [3]; 13.4% in [4]; 24.4% in test [5]; -3.27% in test [6]. For the same molecule, the inhibition was 52.2% (active) in [7], 4.13% in [8], 70.8% (active) in [9] and 81.6% (active) in [10].

`Nc1ccc(Oc2cccc(Oc3ccc(N)cc3)c2)cc1`: the inhibition in test [1] is 43.4% (active); in test [2], 29.6% (active); in [3], 24.3%; in test [4], 27.6% (active); in [5], 47.8% (active); in [6] it was 75.6% (active). Further, the inhibition in test [7] was 67.8% (active); in test [8], 47.5% (active); in [9], 88.8% (active); in test [10], 92.8% (active).

Turning to `COC1=CC(=O)c2c(ccc3ncnc(N)c23)C1=O`, the inhibition is 60.8% (active) in test [1]; 65.1% (active) in [2]; -4.46% in [3]; 64.3% (active) in [4]; 62.4% (active) in [5]; 82.8% (active) in [6]. Also, the inhibition was 84.6% (active) in test [7], 82.1% (active) in [8], 37.5% (active) in test [9] and 69.5% (active) in test [10].

For `CSC1SCC2C(=O)N(C)C(C(C)C)C(=O)OCC(NC(=O)c3cnc4ccccc4n3)C(=O)NC(C)C(=O)N(C)C1C(=O)N(C)C(C(C)C)C(=O)OCC(NC(=O)c1cnc3ccccc3n1)C(=O)NC(C)C(=O)N2C` (stereo not given), the inhibition is 96.8% (active) in [1]; 96.7% (active) in [2]; 85.7% (active) in [3]; 96.8% (active) in [4]; 86.5% (active) in test [5]; 107% (active) in test [6]. The inhibition is 97.1% (active) in [7], 97.3% (active) in test [8], 62.2% (active) in [9] and 51.1% (active) in test [10].

For the molecule `O=C(CN1C(=O)c2ccccc2S1(=O)=O)c1ccc(Cl)cc1Cl`, the inhibition is 65.8% (active) in test [1]; 71.5% (active) in [2]; 8.08% in test [3]; 62.5% (active) in [4]; 67.9% (active) in [5]; 55.3% (active) in [6]. Besides, the inhibition in [7] was 73% (active); in test [8] it was 57.4% (active); in [9], 81.2% (active); in test [10], 83.7% (active).
